Bioassay records: PubChem, National Center for Advancing Translational Sciences (NCATS)
Most compounds without a hit are left out; they make up all but 3.1% or so of the library.
TSHR antagonist = antagonists of human thyroid stimulating hormone receptor; P16473; TSHR-expressing cells, TSH-stimulated cAMP HTRF, 2 h; active compounds read low; activity change, negative = inhibition, % at 11.5 µM; 330,000 tested, 0.2% active; AID 504810;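 active = activity change below a set negative limit, meaning inhibition stronger than a set level, cut at about -70% in these data; inconclusive = activity change between two set negative limits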
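Competitive HTRF cAMP read-out (cryptate anti-cAMP antibody, cAMP-d2; 30 min, room temperature) in freshly harvested TSHR cells. Compounds added before TSH at EC80 (4nM final), followed by 2 hours' incubation at 37 deg C.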
Vif-APOBEC3F blk = inhibitors of Vif-A3F interaction; HeLa A3F-eYFP + Vif (tagged APOBEC3F with the HIV-1 protein that degrades it), YFP fluorescence increase; 390,000 tested, 0.2% active; Potency, µM (series often up to 46.1 µM); AID 602313; note: nearly all actives have a fitted effect of over 65% in size
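HeLa cells stably expressing A3F-eYFP plus Vif, plated and incubated overnight at 37 deg C, then exposed to compounds overnight at 37 deg C. Blocked degradation read as raised yellow fluorescence (Ex 488/Em 500-530).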
Vif-APOBEC3G blk = Vif-A3G binding inhibition | Q9HC16 | HeLa A3G-eYFP + Vif (tagged APOBEC3G with the HIV-1 protein that degrades it), YFP fluorescence, overnight | Potency, µM (doses to about 46.1 µM), usual class: inhibitors | 410,000 tested, 0.076% active | AID 602310; note: nearly all actives have a fitted effect of over 60% in size
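HeLa cells stably expressing Vif and C-terminally eYFP-tagged A3G, seeded overnight at 37 deg C, then exposed to compound by pintool overnight at 37 deg C. Rise in yellow fluorescence (Ex 488/Em 500-530, Acumen) marks blocked Vif-driven A3G degradation.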
VDR inhibitor = inhibitors of human vitamin D receptor | Potency, µM, actives largely listed as inhibitors | P11473 | AID 504847 | VDR-SRC2-3 peptide fluorescence polarization, 2 h | 400,000 tested, 0.93% active
Target sequence (P11473 whole entry, looked up): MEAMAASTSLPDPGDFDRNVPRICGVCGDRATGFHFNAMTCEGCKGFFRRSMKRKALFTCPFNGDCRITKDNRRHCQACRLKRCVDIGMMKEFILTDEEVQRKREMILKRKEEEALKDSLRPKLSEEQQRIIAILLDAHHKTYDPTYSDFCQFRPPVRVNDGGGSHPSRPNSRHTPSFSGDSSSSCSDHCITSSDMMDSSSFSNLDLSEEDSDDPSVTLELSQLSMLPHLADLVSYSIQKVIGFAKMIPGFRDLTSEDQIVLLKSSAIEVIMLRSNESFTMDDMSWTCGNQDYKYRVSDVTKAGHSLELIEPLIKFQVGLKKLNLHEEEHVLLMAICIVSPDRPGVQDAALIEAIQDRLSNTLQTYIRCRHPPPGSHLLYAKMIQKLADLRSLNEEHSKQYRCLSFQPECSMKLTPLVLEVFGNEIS
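Inhibition of the VDR/SRC2-3 peptide interaction is quantified by fluorescence polarization. Compounds (23 nl, pintool) incubate with the reagents for 2 hours at ambient room temperature.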
PLK1 PBD inh = inhibitors of human PLK1 polo-box domain binding; P53350; Plk1 PBD binding of FITC phosphopeptide, fluorescence polarization; Potency, µM, actives largely listed as inhibitors; 360,000 tested, 2.8% active; AID 720504; note: series mostly up to about 57 µM; nearly all actives have a fitted effect of over 65% in size
Numbers stand for hits; i = inactive; ? = inconclusive; nt = no result given. Unless noted, calls come from the whole dose curve; as a rule, active = well fitted curve in the direction sought with a large enough effect; inconclusive = small, poorly fitted or top-dose-only effect, or another doubt; inactive = no such curve, though single readings can be large; an effect the other way counts as inactive or inconclusive.

SMILES	TSHR antagonist	Vif-APOBEC3F blk	Vif-APOBEC3G blk	VDR inhibitor	PLK1 PBD inh
CC(O)COCC1OC2OC3C(COCC(C)O)OC(OC4C(COCC(C)O)OC(OC5C(COCC(C)O)OC(OC6C(COCC(C)O)OC(OC7C(COCC(C)O)OC(OC8C(COCC(C)O)OC(OC1C(OCC(C)O)C2OCC(C)O)C(OCC(C)O)C8OCC(C)O)C(OCC(C)O)C7OCC(C)O)C(OCC(C)O)C6OCC(C)O)C(OCC(C)O)C5OCC(C)O)C(OCC(C)O)C4OCC(C)O)C(OCC(C)O)C3OCC(C)O (stereo not given)	nt	nt	i	nt	nt
Cc1[nH]c2ccccc2c1C(c1c[nH]c2ccccc12)c1c(C)[nH]c2ccccc12	nt	nt	i	nt	nt
COc1ccc(C(=O)/C(=C/c2cccs2)c2nc3ccccc3o2)cc1	i	nt	i	32µM	27µM
Nc1nc2c(nc(N3CCOCC3)n2COCCO)c(=O)[nH]1	nt	nt	i	nt	nt
CCOC(=O)N1CCN(S(=O)(=O)c2cc([N+](=O)[O-])ccc2C)CC1	i	i	i	i	i
O=C(Nc1cc(Cl)cc(Cl)c1)c1cnn2c1NC(=C1CC1)C=C2C(F)F	nt	nt	i	nt	nt
O=C(CCN1C(=O)/C(=C/c2ccco2)SC1=S)Nc1ccc(O)cc1C(=O)O	i	i	i	?	i
Cn1c(N)c(C(=O)CSc2ncn[nH]2)c(=O)n(C)c1=O	i	i	i	i	i
CN1C(=O)/C(=N/OC(=O)c2ccccc2)c2ccccc21	i	i	i	i	12µM
CSc1ccc(C(=S)N2CCN(CCO)CC2)cc1	i	i	i	i	27µM
Cc1cccc(C2(c3cccc(C)c3)CC2C(=O)NCC2CCCO2)c1 (stereo not given)	i	i	i	?	26.7µM
Cc1ccc(CN(C)c2nc(-c3cccnc3)nc3ccccc23)o1	i	i	i	i	i
O=C(O)c1ccc(S(=O)(=O)Nc2ccc(O)c(Sc3nc4ccccc4s3)c2)cc1	i	i	i	i	27µM
Nc1ccc(S(=O)(=O)Nc2nccs2)cc1N=Nc1ccccc1[N+](=O)[O-]	nt	i	i	?	30µM
COc1ccc(NC(=O)Cn2c(C)cc3ccccc3c2=O)c(OC)c1	nt	i	i	i	nt
Oc1ccccc1C1C=C(c2ccc3c(c2)OCO3)NC(c2cccc(Cl)c2)N1 (stereo not given)	nt	nt	i	i	nt
O=[N+]([O-])c1ccccc1S(=O)(=O)NC1CCCCCCC1	i	i	i	i	i
C=CCN(CC=C)C(=S)NC(=O)/C=C/c1ccccc1	i	i	i	20µM	15µM
Cc1cc(C)c(CN2CCC(N3CCC(C(=O)NCC4CCCO4)CC3)CC2)cc1C (stereo not given)	i	i	i	?	30µM
O=C1N=C(N2CCCC2)S/C1=C\c1ccccc1	i	i	i	?	29.9µM
O=C(Oc1ccc(Br)cc1C(=S)N1CCCC1)c1ccccc1F	i	i	i	i	26.7µM
Cc1cccc(-c2nsc(SCC(=O)NCC3CCCO3)n2)c1 (stereo not given)	i	i	i	i	8.44µM
Cc1cnc(CNc2cc(-c3ccoc3)ncn2)cn1	nt	nt	nt	45µM	nt
CCN(CC)C(=O)CSc1nc2c(sc(=S)n2-c2ccccc2)c(=O)n1-c1ccccc1OC	i	i	i	i	i
O=c1c2ccccc2[nH]c2ccc(O)cc12	i	i	i	i	30µM
SMILES	TSHR antagonist	Vif-APOBEC3F blk	Vif-APOBEC3G blk	VDR inhibitor	PLK1 PBD inh
CC(C)(C)c1ccc(C2=NC(=O)C(CC(=O)O)S2)cc1 (stereo not given)	i	i	i	25.1µM	26.7µM
CCCCCCCCCCCCC/C=C/C(O)C(COP(=O)(O)OCCN)NC(=O)CCCCCCCCCCCCCCCCC (stereo not given)	nt	nt	nt	i	nt
NC(=O)CC(NC(=O)Cc1ccc(Br)cc1)c1ccc(NCc2ccc(F)cc2)c([N+](=O)[O-])c1 (stereo not given)	i	11µM	?	i	i
CC(C)OC(=O)c1c(NS(=O)(=O)c2ccccc2)sc2c1CCCC2	i	i	i	?	2.7µM
O=C(Cn1nc(-c2ccc(Cl)cc2)c2ccccc2c1=O)NCC1CCCO1 (stereo not given)	i	i	i	?	13µM
CN(C)C(=O)c1ccc(NC(=O)CN2CCc3cc4c(cc3C2)OCCCO4)cc1	i	i	i	i	i
FC(F)(F)c1ccc2c(c1)NCC1CCCN21 (stereo not given)	i	i	i	i	i
COc1ccc(N2CC(C(=O)Nc3nnc(SCC(=O)NCC4CCCO4)s3)CC2=O)cc1 (stereo not given)	nt	i	i	?	30µM
CCCCn1c(NC(=O)CC)c(C#N)c2nc3ccccc3nc21	i	i	i	i	i
Cc1ccc(SCCCCN2CCOCC2)cc1	i	i	i	i	i
O=C(Oc1ccc(Cl)c2cccnc12)c1cccc([N+](=O)[O-])c1	i	i	?	i	i
COc1ccc(S(=O)(=O)Nc2nnc(CC(C)(C)C)s2)cc1	i	i	i	i	30µM
Cc1cc2nnc(SC(C)C)n2c2ccccc12	i	i	i	i	i
COc1cccc(C2CC(=O)N3CN(C4CCCCC4)CSC3=C2C#N)c1 (stereo not given)	nt	i	i	?	nt
CCCCCCC1(C)NC(=S)N(c2ccccc2)N1 (stereo not given)	i	i	i	?	19µM
COc1ccc(C(=O)N/N=C/c2ccc(OC)c(COc3ccc(F)cc3)c2)cc1	i	i	i	i	i
CC(=O)N1c2ccc(S(=O)(=O)NCCC(=O)Nc3ccc(C)cc3Br)cc2CC1C (stereo not given)	nt	i	i	i	nt
CN(C(=O)CSc1nc2c(c(=O)[nH]1)CCCC2)c1ccccc1	nt	nt	nt	i	nt
COc1ccc(-c2cc(C(=O)Nc3sc4c(c3C#N)CCCC4)c3ccccc3n2)cc1	i	i	i	i	i
COc1ccc(Oc2ncc3nc(-c4ccccc4)c(=O)n(Cc4cccs4)c3n2)cc1	nt	nt	nt	i	nt
CO/N=C(/C(=O)N[C@@H]1C(=O)N2C(C(=O)O)=C(CSc3cnns3)CS[C@H]12)c1csc(N)n1	nt	nt	nt	35µM	nt
COc1ccc(OCC(O)Cn2c(=N)n(CCN3CCCCC3)c3ccccc32)cc1 (stereo not given)	i	i	i	i	2.67µM
CC(C)CN(CC(C)C)S(=O)(=O)c1ccc(C(=O)Nc2sc3c(c2C(N)=O)CC(C)(C)NC3(C)C)cc1	nt	i	i	i	nt
COc1ccc2c(c1)c1nnc(SCCN3CCOCC3)nc1n2C	nt	nt	nt	i	nt
CSc1cc(-c2ccc(Cl)cc2)c(C(=O)NC(C)C)s1	i	i	i	i	3µM
SMILES	TSHR antagonist	Vif-APOBEC3F blk	Vif-APOBEC3G blk	VDR inhibitor	PLK1 PBD inh
Cc1c(C(=O)N2CCN(c3ccc(F)cc3)CC2)sc2nc3n(c(=O)c12)CCC3	i	?	i	i	21µM
Clc1cc(Cl)c2nc(N3CCCCC3)sc2c1	i	i	i	i	24µM
CCCN1C(=O)c2ccccc2NC1c1ccc(OC)c(COc2ccc([N+](=O)[O-])c(C)c2)c1 (stereo not given)	nt	nt	i	i	nt
CCOC(=O)C(=CNc1ccc(O)c(C(=O)OC)c1)C(=O)OCC	nt	i	i	i	i
CC(C)c1cccc(-c2ccc3c(c2)S(=O)(=O)c2cccc(C(=O)NCc4ccccc4)c2C3=O)c1	i	10µM	i	i	i
COc1ccc(-n2nc3c(N4CCC(C(=O)NCc5cccc(C)c5)CC4)nnc(C)c3c2C)cc1	i	i	?	i	i
